The subject of experiment [1] is Plasmodium falciparum Sir2 (PF13_0152, Sir2A). Description: Plasmodium falciparum Sir2A binding compounds – biochemical, small-molecule microarray, 635 nm fluorescence, primary screen (AID 1098).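 Note: score merges spot fluorescence intensity with its signal-to-noise ratio.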 Conditions: fluorescence 635 nm, higher = more signal.
Experiment [2] is described as follows: probe aDKK1 binding to arrayed compounds – biochemical, biotinylated probe, 635/667 nm fluorescence, primary screen (AID 1099).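 Note: score merges 667nm spot fluorescence with signal to noise across triplicate slides; reference of the scale not given here.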 Particulars: small-molecule microarray, higher = more signal.
Experiment [3] in a line: probe aCHRDL2 binding to arrayed compounds – biochemical, biotinylated probe, 635/667 nm fluorescence, primary screen (AID 1100). Conditions: small-molecule microarray, higher = more signal.
The nature of experiment [4]: change in splice reporter luminescence, either direction, cell-based, HEK293, spliceosome inhibition project, primary screen (AID 1101).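 Note: HEK293 cells carrying a splicing-competent luciferase reporter gene; test concentration not given here.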 Conditions: HEK293 splicing luciferase reporter, 24 h, higher = more signal, called active from +8 up or from −8 down. In general terms: Reporter assays use an easily measured gene product as a stand-in for the process of interest.
Experiment [5] has as its target Fibroblast growth factor 10 (Homo sapiens) (UniProt O15520). Description: compounds binding fibroblast growth factor 10 – biochemical, small-molecule microarray, 635 nm fluorescence, primary screen (AID 1102). Conditions: FGF10 binding, fluorescence 635 nm, higher = more signal.
The subject of experiment [6] is glycogen synthase kinase-3 (GSK3A per assay name; protocol says GSK3B). Description: compounds binding glycogen synthase kinase-3 – biochemical, small-molecule microarray, 635 nm fluorescence, GSK3A, primary screen (AID 1103). Note: the record names both GSK3A and GSK3B. Particulars: fluorescence 635 nm, higher = more signal.
For experiment [7], the target named is Epidermal growth factor receptor (Homo sapiens) (UniProt P00533). Description: compounds binding epidermal growth factor receptor – biochemical, small-molecule microarray, 635 nm fluorescence, primary screen (AID 1104).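 Note: score merges 667 nm emission intensity with spot signal to noise over triplicate slides.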 Particulars: EGFR binding, higher = more signal.
Chain of Epidermal growth factor receptor (Homo sapiens) (P00533 whole entry, looked up): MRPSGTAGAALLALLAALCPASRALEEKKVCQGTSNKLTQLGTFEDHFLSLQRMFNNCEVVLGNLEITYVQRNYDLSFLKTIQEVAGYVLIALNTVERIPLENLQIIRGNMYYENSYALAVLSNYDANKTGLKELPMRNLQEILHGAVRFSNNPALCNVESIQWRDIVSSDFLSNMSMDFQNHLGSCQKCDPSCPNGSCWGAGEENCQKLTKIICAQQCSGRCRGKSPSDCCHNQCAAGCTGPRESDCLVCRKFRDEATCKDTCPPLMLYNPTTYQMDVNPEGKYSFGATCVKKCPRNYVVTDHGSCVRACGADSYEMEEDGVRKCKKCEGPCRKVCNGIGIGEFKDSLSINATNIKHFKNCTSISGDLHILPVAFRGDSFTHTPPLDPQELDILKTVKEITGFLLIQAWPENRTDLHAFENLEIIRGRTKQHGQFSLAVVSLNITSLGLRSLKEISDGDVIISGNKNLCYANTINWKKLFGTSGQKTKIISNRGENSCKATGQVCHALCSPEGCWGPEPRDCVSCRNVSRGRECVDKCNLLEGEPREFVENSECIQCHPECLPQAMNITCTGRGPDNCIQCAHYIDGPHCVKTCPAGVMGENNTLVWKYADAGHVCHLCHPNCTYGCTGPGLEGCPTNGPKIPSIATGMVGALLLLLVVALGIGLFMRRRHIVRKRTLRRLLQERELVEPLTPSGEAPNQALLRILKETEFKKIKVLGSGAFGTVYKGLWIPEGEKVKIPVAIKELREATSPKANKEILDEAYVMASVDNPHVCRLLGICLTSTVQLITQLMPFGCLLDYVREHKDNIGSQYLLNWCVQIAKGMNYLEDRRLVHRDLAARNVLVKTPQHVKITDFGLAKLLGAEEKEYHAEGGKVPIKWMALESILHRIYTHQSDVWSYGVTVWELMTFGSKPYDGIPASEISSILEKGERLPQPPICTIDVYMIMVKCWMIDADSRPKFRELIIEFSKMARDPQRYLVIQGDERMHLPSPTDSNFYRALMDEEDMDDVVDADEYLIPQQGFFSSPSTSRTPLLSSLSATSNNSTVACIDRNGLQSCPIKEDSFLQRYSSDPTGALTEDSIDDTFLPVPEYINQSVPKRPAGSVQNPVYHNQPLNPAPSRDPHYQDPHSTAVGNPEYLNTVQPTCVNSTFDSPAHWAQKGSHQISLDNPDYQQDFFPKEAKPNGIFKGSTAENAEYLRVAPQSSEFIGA
The target in experiment [8] is Follistatin-related protein 3 (Homo sapiens) (UniProt O95633). Description: compounds binding follistatin-related protein 3 – biochemical, small-molecule microarray, 635 nm fluorescence, primary screen (AID 1105).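 Note: score merges emission near 667 nm and signal to noise per printed spot across three slides.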 Particulars: FSTL3 binding, higher = more signal.
Chain of Follistatin-related protein 3 (Homo sapiens) (O95633 whole entry, looked up): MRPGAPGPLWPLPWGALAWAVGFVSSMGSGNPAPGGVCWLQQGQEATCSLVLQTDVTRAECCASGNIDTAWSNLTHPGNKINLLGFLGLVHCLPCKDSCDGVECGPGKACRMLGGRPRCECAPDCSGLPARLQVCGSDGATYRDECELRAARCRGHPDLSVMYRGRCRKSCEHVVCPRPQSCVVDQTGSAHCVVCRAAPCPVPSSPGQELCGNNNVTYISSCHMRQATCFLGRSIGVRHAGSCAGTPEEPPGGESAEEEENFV
Experiment [9] deals with Dickkopf-related protein 1 (Homo sapiens) (UniProt O94907). Description: small molecules binding DKK1 protein – biochemical, small-molecule microarray, 635 nm fluorescence scan, primary screen (AID 1106).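 Note: score merges emission near 667 nm with signal to noise over three replicate slides.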 Conditions: higher = more signal.
Chain of Dickkopf-related protein 1 (Homo sapiens) (O94907 whole entry, looked up): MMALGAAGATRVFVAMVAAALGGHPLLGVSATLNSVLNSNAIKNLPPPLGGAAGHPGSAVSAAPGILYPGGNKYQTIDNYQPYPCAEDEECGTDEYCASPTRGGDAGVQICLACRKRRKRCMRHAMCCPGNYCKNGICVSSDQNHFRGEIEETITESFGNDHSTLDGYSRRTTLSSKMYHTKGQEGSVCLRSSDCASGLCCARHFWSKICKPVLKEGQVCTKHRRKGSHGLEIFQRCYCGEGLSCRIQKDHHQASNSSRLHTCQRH
In experiment [10] the test system is Inhibin beta A chain (activin A). Kind of experiment: small molecules binding activin A – biochemical, small-molecule microarray, 635 nm fluorescence scan, primary screen (AID 1107).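 Note: mouse activin A protein probed at 4.33 µg/mL on printed slides; score merges bound-protein fluorescence near 667 nm with spot signal-to-noise.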 Conditions: INHBA, higher = more signal.

Experimental findings from PubChem BioAssay are described below.

The source made the active and inactive calls.

Chain of Fibroblast growth factor 10 (Homo sapiens) (O15520 whole entry, looked up): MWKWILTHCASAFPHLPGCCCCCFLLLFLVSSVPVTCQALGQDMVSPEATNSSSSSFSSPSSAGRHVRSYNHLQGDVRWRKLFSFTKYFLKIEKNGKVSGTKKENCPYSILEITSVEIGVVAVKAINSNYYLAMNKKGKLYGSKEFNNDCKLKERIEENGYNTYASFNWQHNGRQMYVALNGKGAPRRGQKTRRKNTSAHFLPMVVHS

Take `O=C1OCC=C[C@H]2OC34C=CCN(Cn5nnc6ccccc65)C(=O)[C@H]3N(CCCCCO)C(=O)[C@@H]4[C@@H]12` (stereo not given in full): the composite z-score in [1] is 0.665; in experiment [2], 0.26; in [3], 0.586; in experiment [5] it was -0.658; in experiment [6], -0.614; in experiment [7], -1.31. Besides, the composite z-score in experiment [8] is -0.77; in [9], -1.29; in experiment [10] it was -0.212. In experiment [4], the z-score was -0.313 (inactive).
Regarding `COc1ccc([C@H]2C[C@H]3C(Br)=C[C@@]2(CO)C(=O)[C@]32CO2)cc1`, the composite z-score was -0.194 in [1]; -0.118 in experiment [2]; 0.565 in [3]; -0.0884 in experiment [5]; -0.516 in [6]; 0.197 in experiment [7]. The figures for the composite z-score in experiment [8], in experiment [9] and in experiment [10] were -0.387, -0.198 and 1.32, respectively. Also, the z-score in experiment [4] was -0.206 (inactive).
As to `CN(C)CCCCCCNC(=O)[C@@H]1C[C@@H]2C(=O)N3CCC[C@H]3C(=O)N2[C@@H]1c1ccc(O)cc1`, the composite z-score in experiment [1] turned out to be 0.609; in [2], 0.381; in [3] it was 0.234; in experiment [5], 1.1; in [6] it was 1.34; in experiment [7], 0.842. The results for the composite z-score in experiment [8], in experiment [9] and in experiment [10] were 1.48, 1.69 and 0.254, respectively. In experiment [4], the z-score was -1.51 (inactive).
As to `COC(=O)c1c2oc(c1C(=O)OC)C(=O)NC1(CCCCC1)c1cn(nn1)C[C@H](Cc1ccccc1)NC(=O)N[C@H](CO)CC2`, the composite z-score was -0.856 in [1]; 0.0173 in experiment [2]; -0.709 in [3]; 1.15 in [5]; 0.386 in [6]; 0.0053 in [7]. Further, the values for the composite z-score in [8], in experiment [9] and in [10] were 0.34, 0.25 and -0.007, respectively. For the same compound, the z-score in experiment [4] is -0.365 (inactive).
Consider `CCN(CC)c1ccc(N2CC=CC34O[C@@H]5/C=C\CCC(C)OC(=O)C5[C@H]3C(=O)N(CCCCCO)[C@@H]4C2=O)cc1` (stereo not given in full), for which the composite z-score was -1.01 in [1]; -0.0549 in experiment [2]; 0.288 in experiment [3]; -0.976 in experiment [5]; -1.02 in [6]; -0.518 in experiment [7]. Also, the composite z-score is -0.669 in experiment [8], -0.555 in experiment [9] and 0.306 in [10]. In addition, in experiment [4], the z-score was 0.292 (inactive).
Consider `[N-]=[N+]=Nc1ccccc1[C@H]1OC(c2ccc(OCCCO)cc2)=N[C@@]1(CCS(=O)(=O)c1ccccc1)C(=O)NCc1ccccc1`, for which the composite z-score in experiment [1] stood at 0.91; in [2], 0.812; in [3], 0.988; in experiment [5], 1.18; in experiment [6] it was 1.32; in [7] it was 0.258. Besides, the composite z-score in experiment [8] came to 1.14; in experiment [9], 0.584; in experiment [10], 1.05. For the same compound, the z-score in experiment [4] is -0.431 (inactive).
In the case of `O=C1C2C=CC(C(O)COCc3ccccc3)N(Nc3ccc([N+](=O)[O-])cc3)C2C(=O)N1c1ccccc1` (stereo not given), the composite z-score is 1.06 in [1]; 0.735 in experiment [2]; 0.889 in [3]; 1.05 in experiment [5]; 1.32 in experiment [6]; 0.42 in [7]. Further, the composite z-score was 1.22 in [8], 0.111 in [9] and 0.976 in experiment [10]. The z-score in [4] is -1.44 (inactive).
In the case of `COCCOC(=O)N1C(=O)[C@@]2(c3ccccc31)[C@H](c1ccc(OCCO)cc1)N1[C@H](c3ccccc3)[C@H](c3ccccc3)OC(=O)[C@H]1[C@@H]2C(=O)N1CCc2cc(OC)c(OC)cc2C1`, the composite z-score in [1] came out at 1.53; in experiment [2], 0.305; in experiment [3], 0.232; in experiment [5], 1.29; in experiment [6], 1.3; in experiment [7] it was 0.738. Also, the composite z-score in experiment [8] came to 1.42; in [9] it was 0.476; in experiment [10] it was 0.355. For the same compound, the z-score in experiment [4] was -1.02 (inactive).
On to `COC(=O)[C@]1(CCC(=O)OC(C)(C)C)N=C(c2ccc(OCCCO)cc2)O[C@@H]1c1ccccc1`, for which the composite z-score in experiment [1] was 1.37; in [2] it was 0.46; in experiment [3] it was 0.779; in experiment [5] it was -0.361; in experiment [6], -0.495; in experiment [7] it was -0.754. Besides, the composite z-score in [8] was -0.577; in experiment [9] it was -0.563; in experiment [10], -0.0102. Further, in experiment [4], the z-score was -0.783 (inactive).
As to `N#Cc1ccc(C(O)C2C=CC3C(=O)N(c4ccccc4)C(=O)C3N2Nc2ccccc2F)cc1` (stereo not given), the composite z-score in experiment [1] is 1.65; in experiment [2], -0.0589; in experiment [3] it was 0.267; in [5] it was 0.877; in [6], 0.849; in [7], 0.77. Moreover, the composite z-score in experiment [8] was 0.746; in [9], -0.116; in experiment [10], 0.299. Moreover, the z-score in [4] was -1.37 (inactive).
In the case of `C=C(/C(=C/C[C@H](OC(=O)c1ccncc1)c1ccc(OCCO)cc1)c1cc(C(=O)OC)ccc1OC)C(C)C`, the composite z-score is 0.569 in [1]; 0.031 in experiment [2]; 0.244 in experiment [3]; 1.42 in experiment [5]; -0.534 in [6]; -0.114 in experiment [7]. Also, the composite z-score in [8] worked out at 0.487; in experiment [9], 0.178; in experiment [10] it was 1.13. Also, the z-score in [4] is -0.821 (inactive).
For `COCCCNC(=O)[C@]1(Cc2ccccc2)N=C(c2ccc(OCCCO)cc2)O[C@@H]1c1ccccc1CN=[N+]=[N-]`, the composite z-score in experiment [1] amounted to 1.24; in experiment [2], 1.2; in experiment [3], 1.29; in experiment [5], 1.49; in experiment [6], 0.98; in [7], 0.25. The composite z-score was 0.721 in [8], -0.0836 in experiment [9] and 0.608 in experiment [10]. For the same compound, in experiment [4], the z-score is -0.97 (inactive).
Turning to `COC(=O)[C@@]1(Cc2ccc(OC)cc2)[C@H]2c3cc(C(=O)N4CCCC4)n(CCc4ccc(O)c(O)c4)c3C[C@H]2CN1C(=O)c1ccccc1`, the composite z-score in experiment [1] is 1.49; in experiment [2] it was 0.845; in [3], 1.35; in [5], 0.0136; in experiment [6], 0.0777; in experiment [7] it was -0.352. Besides, the figures for the composite z-score in experiment [8], in experiment [9] and in [10] were -0.269, -0.45 and 1.76, respectively. In addition, in experiment [4], the z-score is -0.73 (inactive).
Consider `O=C1O[C@@H](c2ccccc2)[C@@H](c2ccccc2)N2[C@@H](c3ccc(OCCO)cc3)[C@]3(C(=O)Nc4ccc(C#CCCO)cc43)[C@@H](C(=O)NC[C@H](O)c3ccccc3)[C@H]12`, for which the composite z-score in [1] is 1.51; in experiment [2], 0.312; in experiment [3], 0.333; in experiment [5], 0.84; in [6] it was 0.905; in [7] it was 0.94. For the same compound, the composite z-score in experiment [8] was found to be 0.956; in experiment [9] it was 0.687; in experiment [10] it was 0.73. For the same compound, the z-score in experiment [4] is -0.6 (inactive).
Regarding `O=C(O)[C@@]1(CCS(=O)(=O)c2ccccc2)N=C(c2ccc(OCCCO)cc2)O[C@H]1c1ccccc1`, the composite z-score in experiment [1] was 0.729; in experiment [2] it was 0.737; in [3], 0.905; in experiment [5] it was -0.678; in experiment [6], -0.123; in experiment [7], -0.264. Further, the composite z-score in experiment [8] is 0.215; in experiment [9] it was -1.05; in [10], 0.658. Besides, in experiment [4], the z-score is -0.123 (inactive).
Turning to `CCCC[C@H]1C[C@@H]1[C@@H]1N(P(=O)(c2ccccc2)c2ccccc2)C[C@@](O)(c2ccccc2)CC12CC2`, the composite z-score in experiment [1] is 0.17; in experiment [2], 1.12; in [3] it was 1.28; in [5] it was -0.295; in experiment [6] it was 0.0826; in experiment [7], -0.678. Besides, the values for the composite z-score in [8], in [9] and in experiment [10] were 0.21, -1.51 and 0.973, respectively. In addition, the z-score in experiment [4] is -0.644 (inactive).
On to `O=C(NCCN1CCOCC1)[C@@H]1c2ccccc2C(=O)N(Cc2cc(C(F)(F)F)cc(C(F)(F)F)c2)[C@H]1c1ccc(CO)cc1`, for which the composite z-score in [1] is 1.51; in experiment [2], 0.254; in experiment [3], 0.851; in [5] it was -1.17; in experiment [6] it was -0.332; in experiment [7], -1.35. Besides, the composite z-score was -1.55 in experiment [8], -1.23 in [9] and -1.54 in experiment [10]. Moreover, in experiment [4], the z-score is 0.91 (inactive).
